LGR2 inh = inhibitors of bursicon-induced LGR2 CRE-luciferase signal, primary screen, cell-based, HEK293, CRE-luciferase reporter, bursicon stimulation | bursicon-stimulated, 4 h | 380,000 tested, 0.35% active | inhibition, % at 9.99 µM;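 active means drop in luminescence signal, shown as inhibition above about 50% in the replicate tests, limit read from the data, passing the limit was not always enough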;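 further: agonist challenge used bursicon conditioned medium at about half maximal strength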
PAX8 reporter = inhibitors of PAX8-driven TPO luciferase reporter, primary screen, RMG-I cells, single concentration | inhibition, % at 12.6 µM | SteadyGlo, 24 h | 360,000 tested, 1.2% active | AID 652154, 2013;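 active means mean replicate inhibition at least 60% with every replicate also reaching 60%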;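 further: luciferase light reporting Pax8 driven TPO promoter activity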
LMP1 NFkB inh = EBV LMP1-driven NF-kappaB luciferase reporter inhibitors, primary screen, cell-based, luminescence, single point | LMP1-induced NF-kappaB luciferase reporter cells | inhibition, % at 12.5 µM | 350,000 tested, 0.69% active | AID 504558, 2011; in the data active means inhibition above about 41%
EWS-Fli block = EWS/Fli-driven NR0B1 reporter inhibitors, primary screen, A673 cells, NR0B1 luciferase, luminescence, MLPCN library | viability-normalised | inhibition, % at 12.6 µM | 350,000 tested, 0.67% active;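 active means mean inhibition of at least 50% after viability correction, with every replicate also passing that limit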;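 further: firefly luciferase signal divided by Alamar Blue viability fluorescence both relative to DMSO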
TROY NFkB inh = inhibitors of TROY-driven NF-kB signaling, primary screen, Q293 LMP1-TROYcd cells, NF-kB luciferase, uHTS. inhibition, % at 10 µM. 360,000 tested, 0.98% active. Q293 LMP1-TROYcd NF-kB luciferase reporter, 4 h. AID 1347056, 2019;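 active means compounds whose plate-normalised and pattern-corrected inhibition of the luciferase reporter signal at the single screening dose is 50% or more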
TWEAK Fn14 block = inhibitors of TWEAK-Fn14 signaling, primary screen, luciferase reporter cells, uHTS | TWEAK-stimulated Fn14 reporter cells, luciferase luminescence, 8 h | inhibition, % at 10 µM | 360,000 tested, 2% active | AID 1159606, 2016; in the data active means inhibition above about 50%
DNA binder FP = DNA binders by acridine orange displacement, dose response, counter-screen for EWS/Fli inhibitor project, biochemical, fluorescence polarization, cherry-pick; 640 tested, 2% active; AC35, µM (titrated, usually from 68 µM); AID 720586, 2013; shares compounds with EWS-Fli block; salmon sperm DNA acridine orange fluorescence polarization;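 active means fitted curve reaches a 35% signal fall AC35 below twice the sample's top valid tested dose, actives reach about 48 µM in these data; inactive means the rest, including activity in the rising direction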;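 further: lower polarization ratio signals compound binding to DNA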
Numbers stand for hits. A selection: hits, their analogues and other compounds. The true share with any hit is near 3.2%.

What do the screens show for `O=C(Cc1ccccn1)N1CC2(C1)[C@H](c1ccccc1)[C@@H](CO)N2Cc1ccccn1`?
LGR2 inh: inactive; PAX8 reporter: inactive; EWS-Fli block: inactive

What do the screens show for `CC(=O)O[C@H]1[C@H]2O[C@]23[C@@H]2CC[C@]4(O)C[C@@H](O)CC[C@]4(C)C2CC[C@]3(C)[C@H]1c1ccc(=O)oc1` (some centres undefined)?
LMP1 NFkB inh: 49; TROY NFkB inh: 56; TWEAK Fn14 block: 83

What do the screens show for `COc1cccc(CN2CC3(C2)[C@H](c2ccccc2)[C@H](CO)N3C(=O)Cc2ccccc2)c1`?
LGR2 inh: inactive; PAX8 reporter: inactive; EWS-Fli block: inactive

How did COc1ccc(OC)c(CC(=O)O)c1 do in these assays?
LMP1 NFkB inh: inactive; TROY NFkB inh: inactive; TWEAK Fn14 block: inactive

Results for O=C(NN=Cc1ccc(N(CCCl)CCCl)cc1)c1cccnc1 ?
LGR2 inh: inactive; PAX8 reporter: inactive; LMP1 NFkB inh: 47; EWS-Fli block: inactive; TROY NFkB inh: inactive; TWEAK Fn14 block: inactive

What do the screens show for `COc1ccc(S(=O)(=O)NC(CC(=O)N2CCC3(CC2)OCCO3)c2ccco2)cc1` (centres undefined)?
LMP1 NFkB inh: inactive; TROY NFkB inh: inactive; TWEAK Fn14 block: 90

What do the screens show for `N#Cc1ccc(-c2ccc([C@@H]3[C@H]4CN(C(=O)Cc5ccccc5)CCCCN4[C@H]3CO)cc2)cc1`?
LGR2 inh: inactive; PAX8 reporter: inactive; EWS-Fli block: inactive

How did COc1ccc(-n2c(/C=C/c3ccc(O)c(O)c3)nc3ccccc3c2=O)cc1 do in these assays?
LGR2 inh: inactive; PAX8 reporter: inactive; LMP1 NFkB inh: inactive; EWS-Fli block: inactive; TROY NFkB inh: inactive; TWEAK Fn14 block: inactive

Results for CC(=O)OC(C)(C)/C=C/C(=O)[C@](C)(O)C1[C@H](O)C[C@@]2(C)C3CC=C4C(C[C@H](O)C(=O)C4(C)C)[C@]3(C)C(=O)C[C@]12C (some centres undefined) ?
LMP1 NFkB inh: 43; TROY NFkB inh: inactive; TWEAK Fn14 block: inactive

Results for C#CCOc1cc(C2C3=C(COC3=O)Nc3cc4c(cc32)OCO4)ccc1OC (centres undefined) ?
LGR2 inh: inactive; PAX8 reporter: inconclusive; LMP1 NFkB inh: inactive; EWS-Fli block: 63; TROY NFkB inh: inactive; TWEAK Fn14 block: inactive

What do the screens show for `O=C(Cc1ccccc1)N1CCCCN2[C@H](CO)[C@@H](c3ccc(C#Cc4ccccc4)cc3)[C@@H]2C1`?
LGR2 inh: inactive; PAX8 reporter: inactive

How did COc1ccc(C#Cc2ccc([C@H]3[C@H]4CN(C(=O)Cc5ccccc5)CCCCN4[C@H]3CO)cc2)cc1 do in these assays?
LGR2 inh: inactive; PAX8 reporter: inactive; EWS-Fli block: inactive

Results for CC[C@H](C)[C@@H]1NC(=O)CNC(=O)c2csc(n2)[C@H](C(C)(C)O)OC(=O)C(C)(C)[C@H](CCCC(C)(Cl)Cl)OC(=O)c2csc1n2 ?
PAX8 reporter: 102; EWS-Fli block: inactive; TROY NFkB inh: inactive; TWEAK Fn14 block: inactive

Results for CC(=O)OC1CC(OC2C(O)CC(OC3C(O)CC(OC4CCC5(C)C(CCC6C5CC(O)C5(C)C(C7=CC(=O)OC7)CCC65O)C4)OC3C)OC2C)OC(C)C1OC1OC(CO)C(O)C(O)C1O (centres undefined) ?
LGR2 inh: 88; PAX8 reporter: 111; LMP1 NFkB inh: 83; EWS-Fli block: 65; TROY NFkB inh: inactive; TWEAK Fn14 block: 78; DNA binder FP: inactive

How did O=C1NC(=O)N(Cc2ccccc2)C(=O)/C1=C\C=C\c1ccco1 do in these assays?
LGR2 inh: inactive; PAX8 reporter: inactive; LMP1 NFkB inh: inactive; EWS-Fli block: 65; TROY NFkB inh: inactive; TWEAK Fn14 block: inactive; DNA binder FP: inactive

Results for C/C=C/c1ccc(C2[C@@H]3CN(C(=O)C4CC4)C[C@H]2N3)cc1 (some centres undefined) ?
LGR2 inh: inactive; PAX8 reporter: inactive; EWS-Fli block: inactive

What do the screens show for `COc1ccc(C#Cc2ccc([C@@H]3[C@H](CO)N4CCCCN(C(=O)Cc5cccnc5)C[C@@H]34)cc2)cc1`?
LGR2 inh: inactive; PAX8 reporter: inactive; EWS-Fli block: inactive

Results for Cc1ccc(N2C(=O)NC(=O)/C(=C\C=C\c3ccco3)C2=O)cc1 ?
LGR2 inh: inactive; PAX8 reporter: inactive; LMP1 NFkB inh: inactive; EWS-Fli block: 56; TROY NFkB inh: inactive; TWEAK Fn14 block: inactive

What do the screens show for `O=C(Cc1cccnc1)N1CCCCN2[C@H](CO)[C@@H](c3ccc(/C=C/c4ccccc4)cc3)[C@H]2C1`?
LGR2 inh: inactive; PAX8 reporter: inactive; EWS-Fli block: inactive

How did O=C1NC(=O)N(Cc2ccco2)C(=O)/C1=C/C=C/c1ccco1 do in these assays?
LGR2 inh: inactive; PAX8 reporter: inactive; LMP1 NFkB inh: inactive; EWS-Fli block: 61; TROY NFkB inh: inactive; TWEAK Fn14 block: inactive; DNA binder FP: inactive

Results for CC(=O)NC(Cc1ccc(N(CCCl)CCCl)cc1)C(=O)NC(C(=O)O)C(C)C (centres undefined) ?
LGR2 inh: inactive; PAX8 reporter: inactive; LMP1 NFkB inh: inactive; EWS-Fli block: inactive; TROY NFkB inh: inactive; TWEAK Fn14 block: inactive

High-throughput results: PubChem, several laboratories
